The values that follow come from ChEMBL document CHEMBL2218924, “A broad activity screen in support of a chemogenomic map for kinase signalling research and drug discovery” (Biochem J, 2013).

In general, residual activity refers to the signal under treatment as a percentage of the control signal.

Molecules are shown by their SMILES.

For this assay, the target named is Rho-associated protein kinase 2 (Homo sapiens) (UniProt O75116). The conditions noted are these: at 1 µM.
Rho-associated protein kinase 2 (Homo sapiens), sequence (O75116 whole entry, looked up): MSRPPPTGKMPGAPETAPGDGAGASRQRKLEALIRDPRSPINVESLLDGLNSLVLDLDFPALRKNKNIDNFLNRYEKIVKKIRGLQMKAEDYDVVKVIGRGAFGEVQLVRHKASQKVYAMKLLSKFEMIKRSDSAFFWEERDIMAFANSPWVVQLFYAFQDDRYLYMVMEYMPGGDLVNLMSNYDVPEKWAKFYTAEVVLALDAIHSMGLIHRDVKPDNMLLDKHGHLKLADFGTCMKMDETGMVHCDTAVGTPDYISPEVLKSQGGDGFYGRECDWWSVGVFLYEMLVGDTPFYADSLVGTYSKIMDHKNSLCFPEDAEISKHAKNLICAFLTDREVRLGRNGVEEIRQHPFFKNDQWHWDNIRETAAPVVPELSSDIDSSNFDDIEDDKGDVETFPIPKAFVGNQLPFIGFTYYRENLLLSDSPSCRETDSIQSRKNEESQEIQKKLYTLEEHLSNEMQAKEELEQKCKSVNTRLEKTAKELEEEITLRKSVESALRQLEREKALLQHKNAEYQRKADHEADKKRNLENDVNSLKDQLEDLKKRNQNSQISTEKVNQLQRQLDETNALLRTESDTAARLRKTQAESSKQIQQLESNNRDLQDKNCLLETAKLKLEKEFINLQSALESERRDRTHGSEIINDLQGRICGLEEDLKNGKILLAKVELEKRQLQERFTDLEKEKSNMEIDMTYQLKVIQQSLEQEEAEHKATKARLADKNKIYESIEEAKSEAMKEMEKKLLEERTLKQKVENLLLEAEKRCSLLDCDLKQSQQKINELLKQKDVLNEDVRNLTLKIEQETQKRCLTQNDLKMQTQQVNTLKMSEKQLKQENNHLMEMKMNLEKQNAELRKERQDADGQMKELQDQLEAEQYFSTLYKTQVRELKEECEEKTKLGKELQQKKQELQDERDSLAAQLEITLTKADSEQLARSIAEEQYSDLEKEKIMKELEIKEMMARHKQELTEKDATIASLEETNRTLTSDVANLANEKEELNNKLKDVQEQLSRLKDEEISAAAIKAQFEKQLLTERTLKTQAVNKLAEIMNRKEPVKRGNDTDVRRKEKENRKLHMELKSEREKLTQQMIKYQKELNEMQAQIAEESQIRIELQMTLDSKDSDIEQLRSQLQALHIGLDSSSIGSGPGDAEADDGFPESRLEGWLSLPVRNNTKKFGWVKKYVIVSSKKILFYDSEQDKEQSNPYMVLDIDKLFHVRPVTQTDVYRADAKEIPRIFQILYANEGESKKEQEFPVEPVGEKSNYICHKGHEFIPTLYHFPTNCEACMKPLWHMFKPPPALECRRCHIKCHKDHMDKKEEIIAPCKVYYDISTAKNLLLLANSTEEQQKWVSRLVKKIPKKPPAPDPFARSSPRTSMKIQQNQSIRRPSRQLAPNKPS
In the case of `CCN(CC)CCCCN1c2ccccc2Oc2ccc(Cl)cc21`, the residual activity was determined as 110%.
With `c1ccc(-c2n[nH]c3c2oc2ccccc23)cc1` the figure was 97%.
For the molecule `Cc1nc2cc3nc(-c4cccs4)cnc3cc2n1C`, the residual activity is 113%.
In the case of `Oc1ccc(Nc2nc(-c3ccc(Cl)cc3)cs2)cc1`, the residual activity amounted to 100%.
With `CC(=O)O/N=C1\C(=C2\C(=O)Nc3cc(Br)ccc32)Nc2ccccc21` the figure was 98%; with `CCN(CC)C(=O)c1ccc(Nc2nc(OCC3CCCCC3)c3nc[nH]c3n2)cc1`, 33%.
With `CO[C@@H]1[C@H](N(C)C(=O)c2ccccc2)C[C@H]2O[C@]1(C)n1c3ccccc3c3c4c(c5c6ccccc6n2c5c31)C(=O)NC4` the figure was 79%.
As to `Oc1ccc(-c2nc(-c3ccc(F)cc3)c(-c3ccncc3)[nH]2)cc1`, the residual activity was 95%.
With `CN(C)CCCn1cc(C2=C(c3c[nH]c4ccccc34)C(=O)NC2=O)c2ccccc21` the figure was 119%; with `COc1cc2ncnc(N3CCN(C(=O)Nc4ccc(Oc5ccccc5)cc4)CC3)c2cc1OC`, 98%; with `O=C1NC(=O)c2cc(Nc3ccc(F)cc3)c(Nc3ccc(F)cc3)cc21`, 101%.
Next, `COc1cc2ncnc(Nc3ccc(Oc4ccccc4)cc3)c2cc1OC`: 104%; `NC(=O)c1ccc2[nH]c(-c3ccc(Oc4ccc(Cl)cc4)cc3)nc2c1`: 83%; `O=C1Nc2ccc(Br)cc2/C1=C\c1cc2c([nH]1)CCCC2`: 101%.
Next, `CC(C)n1cnc2c(NCc3ccccc3)nc(NCCCO)nc21`: 94%.
As for `c1ccc(-c2n[nH]cc2-c2ccnc3ccccc23)nc1`, the residual activity is 93%.
Next, `CC#CC(=O)Nc1cc2c(Nc3ccc(F)c(Cl)c3)ncnc2cn1`: 92%.
